High-throughput results: PubChem BioAssay, several laboratories
PLAP act – activators of human placental alkaline phosphatase; activation fold at 20 µM; 96,000 tested, 1.2% active; P05187; purified PLAP enzyme, luminescent substrate read-out; hits give high values; in the data active = activation fold above about 2
sEH act – activators of human soluble epoxide hydrolase; 91,000 tested, 0.04% active; purified human sEH enzymatic activity, activator screen; activation, % at 2 µM; AID 717; P34913; in the data active = activation above about 37%
LYP act – activators of human LYP (PTPN22) phosphatase. Q9Y2R2. recombinant LYP, DiFMUP fluorescence; 0 = plate median, 100 = signal doubled. activation, % at 2 µM. 96,000 tested, 0.11% active;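 active = activation at 2 µM above a set limit, the mean plus 5 SD, cut at about 37% in these data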
Target sequence (Q9Y2R2 whole entry, looked up): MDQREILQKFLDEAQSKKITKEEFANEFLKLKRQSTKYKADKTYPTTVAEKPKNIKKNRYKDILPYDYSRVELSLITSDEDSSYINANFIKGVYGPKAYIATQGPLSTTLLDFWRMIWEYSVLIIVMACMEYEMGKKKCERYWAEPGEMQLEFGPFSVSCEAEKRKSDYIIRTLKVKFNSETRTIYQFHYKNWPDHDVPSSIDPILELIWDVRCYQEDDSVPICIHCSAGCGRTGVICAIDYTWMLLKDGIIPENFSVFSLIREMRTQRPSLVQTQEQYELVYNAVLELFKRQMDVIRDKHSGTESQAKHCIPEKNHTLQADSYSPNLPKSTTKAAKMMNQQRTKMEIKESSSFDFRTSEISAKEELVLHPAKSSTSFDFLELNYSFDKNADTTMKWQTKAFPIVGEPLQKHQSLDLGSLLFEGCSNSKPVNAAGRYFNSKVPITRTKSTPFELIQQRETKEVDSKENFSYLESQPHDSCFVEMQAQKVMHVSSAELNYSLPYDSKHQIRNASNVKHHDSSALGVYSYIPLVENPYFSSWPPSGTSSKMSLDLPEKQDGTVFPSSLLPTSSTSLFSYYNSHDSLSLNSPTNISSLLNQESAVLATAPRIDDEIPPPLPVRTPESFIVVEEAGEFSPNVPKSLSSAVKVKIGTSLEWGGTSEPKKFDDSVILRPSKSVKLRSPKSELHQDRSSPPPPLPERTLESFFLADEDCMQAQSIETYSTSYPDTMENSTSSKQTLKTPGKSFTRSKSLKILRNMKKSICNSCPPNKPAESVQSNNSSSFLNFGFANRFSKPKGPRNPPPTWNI
EphB4 antag – antagonists of human EphB4-ephrin-B2 interaction | AID 720 | 97,000 tested, 0.15% active | inhibition, % at 7 µM | EphB4 LBD / TNYL-RAW-Alexa532 peptide, fluorescence polarization;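 active = inhibition above the screen-wide mean inhibition plus 3 SD, cut at about 15% in these data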;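 also: 0% = DMSO wells and 100% = excess unlabeled TNYL-RAW peptide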
LYP inh 2 – blocks human PTPN22 phosphatase activity. AID 640. 96,000 tested, 0.21% active. Q9Y2R2. recombinant LYP catalytic domain, DiFMUP fluorescence. inhibition, % at 2 µM;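 active = inhibition at 2 µM at or above a set limit, the screen mean plus 3 SD, cut at about 24% in these data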;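 also: 0% = DMSO with enzyme and 100% = enzyme fully blocked by orthovanadate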
sEH inhibitor – blocks human soluble epoxide hydrolase activity; P34913; recombinant human sEH enzymatic activity assay; inhibition, % at 2 µM; 91,000 tested, 0.34% active; AID 707; in the data active = inhibition above about 80%
Active calls of the source: *; nt = no result shown; [ ] = dose if it differs, or a comment. Most compounds without a hit are left out; they make up all but 1.6% or so of the library.

SMILES | PLAP act | sEH act | LYP act | EphB4 antag | LYP inh 2 | sEH inhibitor
CCN(CC)C(=O)C(Sc1ccccc1)c1ccccc1 (stereo unspecified) | 1 | 0 | 1 | 9 | -5 | -3
Cc1ccc2ccc(C(Nc3ccccn3)c3ccccc3)c(O)c2n1 (stereo unspecified) | 1.8 | -7 | -4 | 2 | 4 | 7
CC(Sc1nnc2c(n1)C1(C)CCC2C1(C)C)C(=O)Nc1ccccc1 (stereo unspecified) | 1.2 | -2 | -1 | -3 | 5 | 4
COc1ccc(CCNc2ncnc3[nH]ncc23)cc1OC | 2* | 10 | -4 | 4 | 5 | -7
Cc1sc2nc(SCC(=O)NCCOCCO)n(C)c(=O)c2c1C | 1.5 | nt | nt | nt | nt | nt
COc1ccccc1CNc1ncnc2nc[nH]c12 | 2.1* | nt | nt | nt | nt | nt
Cc1ccc2[nH]c(=O)c(C3C(C#N)=C(N)Oc4c3ccc3cccnc43)cc2c1 (stereo unspecified) | 2.2* | 4 | -7 | 7 | 8 | -6
CCOc1ccc(NC(=O)NCCCSC2CCCCC2)cc1 | 1 | -86 | 7 | -1 | -5 | 85*
Cc1ccc(O)c(C2=NNC(O)(C(F)(F)F)C2)c1 (stereo unspecified) | 2.2* | 4 | 12 | 3 | -11 | -4
O=C(NNC(=O)C1CCCO1)c1ccccc1Cl (stereo unspecified) | 2* | 1 | 7 | 6 | -2 | 2
Cc1occc1C(=O)N/N=C/c1c[nH]c2ccccc12 | 0.9 | -16 | 7 | -11 | -5 | 19
CCN(CC)c1ccc(NC(=O)CN2C(=O)CSc3ncccc32)c(C)c1 | 1 | -27 | 5 | -4 | -6 | 28
COc1cc(Cl)c(S(=O)(=O)NCc2ccccn2)cc1Cl | 2.3* | -8 | 8 | -6 | -7 | 8
N#Cc1c(C(F)(F)F)cc(-c2cccc(Cl)c2)[nH]c1=O | 1.2 | nt | nt | 6 | nt | nt
Nc1cnn(C2CCCO2)c(=O)n1 (stereo unspecified) | nt | -8 | 10 | -5 | -9 | 9
CCC(Cc1ccccc1)NC(=O)C1CCC(CNc2c(N3CCCC3)c(=O)c2=O)CC1 (stereo unspecified) | 1.7 | -1 | 7 | 0 | -10 | -1
CCN(Cc1nc2ccccc2c(=O)[nH]1)Cc1nc2cc(OC)c(OC)cc2c(=O)[nH]1 | 2.2* | 13 | -3 | 2 | 2 | -10
Brc1ccc2nc(CSc3ncn[nH]3)cn2c1 | 2.8* | 5 | -84 | 2 | 83* | -5
CCN(CC)C(=O)CSCc1cnn(-c2ccccc2)c1-n1cccc1 | 1.4 | -6 | -9 | 4 | 8 | 5
CC1=NN(c2nc(C)cc(C)n2)C(=O)C1CCC(C)C (stereo unspecified) | 2.3* | -10 | 3 | -2 | -1 | 10
CC1(C)Cc2ccccc2-c2nnc(SCC(=O)Nc3nc4ccccc4s3)n21 | 1.1 | 6 | -4 | 18* | 4 | -7
O=C(N/N=C/c1ccco1)c1cc(-c2ccc3ccccc3c2)n[nH]1 | 2.7* | 9 | 3 | 0 | -1 | -8
COc1ccccc1NC(=O)c1[nH]c(C)c(C(C)=O)c1C | 0.8 | 3 | 2 | -5 | -3 | -4
CC(=O)c1c(C(C)=O)c(C)n(-c2ccc(C)c(NC(=O)c3ccccc3Cl)c2)c1C | 1.3 | 1 | 4 | 0 | -2 | 2
O=C(O)CN1C(=O)c2cccc(Oc3ccc(Cl)cc3)c2C1=O | 1.1 | 6 | 11 | 2 | -6 | -7
SMILES | PLAP act | sEH act | LYP act | EphB4 antag | LYP inh 2 | sEH inhibitor
COc1ccc(OCCSc2n[nH]c(N)n2)cc1 | 2.6* | 12 | 0 | 0 | 0 | -8
CC(=NCCCn1ccnc1)c1c(-c2ccccc2)[nH]n(-c2nc3ccccc3s2)c1=O | 2* | 10 | -17 | 5 | 18 | -12
O=[N+]([O-])c1cc(Br)c(O)c(/C=N/Nc2nnnn2-c2cccc3ccccc23)c1 | 1.7 | 6 | -8 | 9 | 8 | -7
CCOc1cccc(SCc2noc(C(=O)NCC3CCCO3)c2C(=O)O)c1 (stereo unspecified) | 1.3 | 20 | -19 | 4 | 21 | -13
CCCOc1ccccc1N/C(=N/c1nc(C)cc(C)n1)NC(=O)COc1ccc(OC)cc1 | 2.4* | -17 | 6 | 2 | -4 | 16
Cc1nc(SCC(=O)Nc2c(C)n(C)n(-c3ccccc3)c2=O)[nH]c(=O)c1C | nt | -10 | -1 | 1 | 2 | 14
COc1ccc(N(C(=O)c2ccc(Cl)cc2)C2=CC3CCC(C2)N3C)cc1 (stereo unspecified) | 1.6 | -8 | 10 | 2 | -10 | 4
COc1cc(C(c2c(C)[nH][nH]c2=O)c2c(C)[nH][nH]c2=O)ccc1OS(=O)(=O)c1ccccc1 | 2.5* | -3 | 1 | 2 | 2 | 4
CC1(C)CC(=O)C2=C(C1)Oc1nc3ccccc3cc1C2C(C#N)C#N (stereo unspecified) | 1.1 | -1 | -4 | -4 | 4 | 3
O=C(O)CNC(=O)c1ccc(S(=O)(=O)N2CCOCC2)cc1 | 0.9 | 1 | -2 | 0 | 4 | -2
CCC(C)NC(=O)Nc1ccc2c(c1)N(C)C(=O)c1ccccc1S2 (stereo unspecified) | 4.4 | -88 | -14 | 5 | 13 | 88*
Cc1nc2c(n1C1CCCCC1)C(=O)c1ccccc1C2=O | 0.9 | -11 | -8 | -3 | 10 | 14
CC(C)Sc1nc(N2CCOCC2)c2c(c1C#N)CC(C)(C)N(C)C2 | 2* | -9 | 2 | -6 | 1 | 8
Cc1ccc(O)c(Sc2cc(C)ccc2O)c1 | 2.5* | 2 | -4 | 3 | 4 | 2
CCn1c(C(=O)N2CCCC(C(=O)NCCc3ccc(C)cc3)C2)cc2sccc21 (stereo unspecified) | 1.4 | -70 | 5 | -2 | -8 | 71
Cc1noc(/C=C/N(C)C)c1S(=O)(=O)N1CCCC(C(=O)NCCC2=CCCCC2)C1 (stereo unspecified) | nt | -88 | -1 | 5 | -1 | 88*
Oc1ccc(CN2CCN(Cc3ccccc3)CC2)c2cccnc12 | nt | -7 | -6 | 14 | 5 | 8
CCC(=O)N1CCc2cc(S(=O)(=O)NCCCN3CCN(Cc4ccccc4)CC3)ccc21 | 2* | 2 | 2 | 5 | 1 | 0
Cc1nnc(N(Cc2ccco2)C(=O)c2ccc(C#N)cc2)s1 | nt | -4 | -27 | -2 | 27* | 7
O=c1cc(-c2ccccc2)[nH]n1-c1nc2ccccc2[nH]1 | 2.1* | -2 | -10 | -4 | 8 | 1
COc1cc(C(c2c(C)[nH][nH]c2=O)c2c(C)[nH][nH]c2=O)ccc1OC(=O)c1cccc([N+](=O)[O-])c1 | 1.2 | -5 | 8 | 8 | -4 | 6
CCN(CC(=O)Nc1ccc2c(c1)CCC2)Cc1nc2ccccc2c(=O)[nH]1 | 2.6* | 3 | 2 | 0 | 1 | -6
O=C(CSc1nnc(-c2cccnc2)n1Cc1ccccc1)NCc1ccccc1 | nt | -2 | 10 | 2 | -9 | 3
N#C/C(=C(\O)Cc1ccccc1)c1nc2ccccc2[nH]1 | 0.9 | 0 | 10 | -5 | -6 | 3
CN=Cc1nc(-c2ccccc2)oc1O | nt | 2 | 5 | -5 | -13 | 1
CCOC(=O)c1oc2ccc(CNC(C)(C)C)c(Cl)c2c1C | nt | -2 | 11 | -5 | -10 | 3
CCCCOC(=O)Nc1ccccc1C(N)=O | 0.9 | nt | nt | nt | nt | nt
Cc1cccc(N2CCN(CC(=O)Nc3nccs3)CC2)c1C | 2.3* | 6 | -1 | 5 | 1 | -7
COc1ccc(/C=N/NS(=O)(=O)c2ccccc2)cc1OS(=O)(=O)c1ccc(C)cc1 | 1.4 | 12 | 8 | 6 | -6 | -10
CCn1c(CSc2nnc3ccccn23)nc2cc(C(=O)O)ccc21 | 0.9 | 10 | -4 | 27*[fluorescence artefact?] | 1 | -10
